Among the data in PubChem BioAssay AID1645878 (National Center for Advancing Translational Sciences (NCATS), 2021) are outcome values, retold here.

Some of the results follow. Results filed as inconclusive are left out. The source made the active and inactive calls. The call rests on the fitted dose curve; in most records, active means well fitted inhibition curve with a large enough effect; inconclusive means small, poorly fitted or top-dose-only effect; inactive means no such curve, though single readings can be large or run the other way.

Sequence of Nicotinamide N-methyltransferase (Homo sapiens) (P40261 whole entry, looked up): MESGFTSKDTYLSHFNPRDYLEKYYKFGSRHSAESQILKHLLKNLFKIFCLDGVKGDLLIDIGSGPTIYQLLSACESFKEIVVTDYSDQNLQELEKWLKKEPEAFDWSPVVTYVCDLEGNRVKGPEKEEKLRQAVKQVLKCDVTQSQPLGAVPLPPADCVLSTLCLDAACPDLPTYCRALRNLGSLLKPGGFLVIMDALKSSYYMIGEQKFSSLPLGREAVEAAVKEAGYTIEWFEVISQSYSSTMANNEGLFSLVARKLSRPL

The target of this experiment is Nicotinamide N-methyltransferase (Homo sapiens) (UniProt P40261). The experiment can be described thus: Counterscreen qHTS for Inhibitors of N-terminal methyltransferase 1 (NTMT1): NNMT MTaseGlo assay. Particulars: NNMT MTase-Glo luminescence, SAH detection; series mostly up to 57.1 µM. The text has this:
Assay Submitter (PI): Rong Huang Ph.D. Purdue University, West Lafayette, IN 47907 The N-terminal methytransferase 1 is the first methyltransferase that methylates protein alpha-N-amines and plays an important role in regulating cell mitosis, chromatin interactions and DNA repair. It is observed to be over-expressed in various cancer patient tissues like malignant melanoma and colorectal cancer tissues. Knockdown of NTMT1 in cancer cells causes cell mitotic defects and enhances sensitivity to DNA damaging chemotherapeutics. […] These critical cellular processes in which NTMT1 is implicated, coupled with emerging links to cellular dysfunction, strengthen the inference that NTMT1 is a compelling novel anticancer target. […] To address this unmet need, a panel of assay is created and established to enable quantitative high-throughput screening (qHTS) for novel, potent, and selective small molecule NTMT1 inhibitors. […] MTaseGlo Assay is a luminescence screen that measure the activity of methyltransferases based on the reaction product S-adenosyl homocysteine (SAH). […]
Materials: NNMT enzyme, SAM, NA, and control is provided by the Huang laboratory. […] 11; Detection; Luminescence; Plates were read using luminescence optics on a ViewLux detector (PerkinElmer). […]
Background: A counterscreen serves to expose hits that act by an unwanted route or on another target.
Turning to `COc1cc2ncnc(Nc3cccc(Cl)c3F)c2cc1OC(=O)N1CCN(C)C[C@H]1C`, the molecule was classed as inactive.

For `CC(C)(O)c1ccc2c(c1)C(=O)CC1[C@](C)(CO)CCC[C@]21C` (some centres not stated), the call was inactive.
